Assay results published in PubChem BioAssay (NCI).
The panel holds about 83,000 compounds, 20% with a hit somewhere; the sample as a whole holds those more often.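 Assay: single dose, 48 h. Readout: percent growth (0 = no net growth; negative = cell death). Active: <10.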 Values without a mark were called inactive. Activity calls are given as the source filed them.

Columns and labels:
Experiment in all cases: NCI-60 one-dose screen, 48 h (100 = growth as untreated, 0 = no growth, -100 = all killed)
Conditions in all cases: 10 µM unless noted
[1] = tested on: DU-145 prostate
[2] = tested on: K-562 leukemia
[3] = tested on: MALME-3M melanoma
[4] = tested on: MDA-MB-231 breast
[5] = tested on: RXF 393 renal
[6] = tested on: SF-268 CNS
[7] = tested on: SF-295 CNS
[8] = tested on: SF-539 CNS
[9] = tested on: UACC-257 melanoma
[10] = tested on: M14 melanoma

Structure (SMILES) | growth [1] | growth [2] | growth [3] | growth [4] | growth [5] | growth [6] | growth [7] | growth [8] | growth [9] | growth [10]
CCOc1cc(\C=N/N=C(N)/C(N)=N\N=C/c2ccc(O)c(OCC)c2)ccc1O | 111% | 83% | 123% | 94.7% | 95.9% | 98.1% | 106% | 112% | 108% | 113%
C=C1CC[C@@H]2[C@](C)(COC(C)=O)[C@H](OC(C)=O)CC[C@@]2(C)[C@@H]1CC(Nc1ccc(S(=O)(=O)Nc2nccc(C)n2)cc1)C1=CCOC1=O (stereo not given in full) | 38.5% | 3.62% (active) | -0.704% (active) | 13.3% | -38.3% (active) | 43.2% | 78.6% | -62.7% (active) | 48.5% | 11.2%
C=C(C)[C@@H]1CC[C@]2(COC(=O)c3cccnc3)CC[C@]3(C)[C@H](CC[C@@H]4[C@@]5(C)CCCN(C(=O)c6cccnc6)C(C)(C)[C@@H]5CC[C@]43C)[C@@H]12 | 44% | 13.7% | 69.1% | 52.7% | 56.1% | 45.5% | 40.9% | 46.4% | 19.9% | 41.5%
CC(C)=CCC[C@](C)(O)C1CC[C@]2(C)[C@@H]1CC[C@@H]1[C@@]3(C)CC/C(=N\OCCC#N)C(C)(C)[C@@H]3CC[C@]12C (stereo not given in full) | 83.9% | 67.6% | 71.8% | 94.1% | 109% | 87.4% | 97.9% | 91.9% | 86.1% | 88.5%
CCN1C(=O)N(CC)C2C1NC(=S)N2/N=C/C=C/c1cccs1 (stereo not given) | 23% | 11.2% | 45.5% | 26.6% | -5.1% (active) | 66.2% | 16.2% | -16% (active) | 63.1% | 12.3%
Cc1ccc(C(F)(F)F)cc1N1CCN(C(=O)[C@H]2C[C@H]2c2ccc(C(F)(F)F)nc2)CC1 | 105% | 78.1% | 94% | 91.3% | 92.8% | 91.3% | 94.7% | 88.6% | 92.7% | 97.5%
O=C(NCCN1CCOCC1)c1cncnc1Nc1ccc2c(ccn2Cc2ccccn2)c1 | 110% | 116% | 102% | 106% | 134% | 97.3% | 102% | 100% | 102% | 108%
CCOC(=O)c1c(NC(=S)Nc2ccc([N+](=O)[O-])cc2)sc2c1CCCCC2 | 89.8% | 81.1% | 72.7% | 79.7% | 85.6% | 89% | 87.2% | 92% | 70.4% | 93.7%
C#CCOc1cccc(Nc2c(Cl)c(CCl)nc3ccc(Oc4ccccc4)cc23)c1 | 43.8% | 15% | 68.4% | 33.2% | 78.6% | 18.8% | 88.7% | 80.7% | 90% | 47.7%
C#C[C@]1(O)CC[C@H]2[C@@H]3CC=C4c5sc(-c6cccc(C)c6)nc5CC[C@]4(C)[C@H]3CC[C@@]21C | 78.5% | 0.702% (active) | 83% | 59.8% | 11.7% | 60.8% | 58.5% | 15.9% | 58.5% | 58.7%
CC(=O)/C(Br)=C/c1ccc(Br)o1 | 68.5% | 4.61% (active) | 61.4% | 95.7% | -13.5% (active) | 75% | 73.7% | 94% | 102% | 64.9%
Cn1cc(-c2ccc3occ(-c4cccc(-c5ccncc5)c4)c3n2)cn1 | 26.9% | 8.55% (active) | 21.2% | 35.4% | 4.67% (active) | 28.5% | 1.64% (active) | -23% (active) | 40.9% | 1.71% (active)
CCOC(=O)C1=C(c2ccccc2)N=C2SC=C(c3cccc([N+](=O)[O-])c3)N2C1c1ccc(O)cc1 (stereo not given) | 102% | 112% | 96.7% | 93.2% | 89.1% | 94.3% | 101% | 98.8% | 96.1% | 101%
COc1ccc(/C(C)=C(\c2ccc(Cl)cc2)c2ccc(OCCCN(C)C)cc2)cc1 | 90.4% | 1.91% (active) | 64.5% | 78.9% | 70.1% | 77.4% | 85.7% | 82.5% | 89.1% | 36.8%
C[C@H]1c2ccccc2CN1CCCOc1cc2c(cc1OCC1CC1)C1(CCCC1)C(N)=N2 | 75.6% | 2.69% (active) | -84.7% (active) | 34.5% | 34.2% | 70.6% | 55.3% | 48.1% | -68.1% (active) | -70.4% (active)
COC(=O)c1nc(-c2ccccc2)oc1S(=O)(=O)N1CCN(c2ccc(OC)cc2)CC1 | 86.5% | 20.4% | 77.4% | 75.7% | 84.9% | 93.8% | 103% | 94.1% | 83.4% | 54.2%
COc1ccc2c(c1)C(c1c[nH]c3ccccc13)(c1c[nH]c3ccccc13)CCO2 | 74.6% | 29.5% | 88.8% | 35.1% | 76.1% | 52.2% | 36.6% | 71.7% | 48.1% | 39.7%
O=C1/C(=C/c2ccc(Br)cc2)COc2ccc(O)cc21 | 101% | 9.11% (active) | 91.7% | 85.9% | 95.9% | 89.8% | 100% | 92.5% | 103% | 83.7%
Cc1ccc(Nc2nc(N)nc(N)c2N=O)cc1Cl | 73.7% | 69.9% | 82.2% | 95.6% | 91.8% | 65.6% | 105% | 82% | 92.2% | 88.4%
CCCS(=O)(=O)Nc1cccc(Nc2ncnc3cc(NC(=O)CCl)ccc23)c1Cl | -92.8% (active) | 0% (active) | -79.2% (active) | -72.5% (active) | -87.3% (active) | -55.9% (active) | -80.5% (active) | -85% (active) | 10.3% | -43.5% (active)
Cc1csc(Nc2nc(-c3cccc(Cl)c3)nc(C(Cl)(Cl)Cl)n2)n1 | -30.4% (active) | 65.6% | 102% | 9.88% (active) | -2.8% (active) | 65.8% | 34.1% | 34% | 36.2% | 88.3%
C=C(C)[C@@H]1CC[C@]2(C#N)CC[C@]3(C)[C@H](CC[C@@H]4[C@@]5(C)CCCNC(C)(C)[C@@H]5CC[C@]43C)[C@@H]12 | 65.5% | -26.2% (active) | 81% | 57.6% | 82.3% | 87.1% | 92.9% | 84% | 70.8% | 64.4%
CCOC(=O)c1c2c(n3ccc(NC(=O)CCN4CCCC4)cc13)C(=O)c1ncccc1C2=O | -89.3% (active) | -40.3% (active) | 66.3% | -71.2% (active) | 47.5% | -67.8% (active) | 32.2% | -75.8% (active) | 105% | 63.7%
Cn1ccnc1C(=O)/C=C/c1ccc(C(=O)Nc2c(F)c(F)c(F)c(F)c2F)cc1 | 12.3% | 1.03% (active) | 80.9% | 7.97% (active) | -52% (active) | 3.53% (active) | 18.2% | -69.9% (active) | 73.7% | 19.2%
COC(=O)[C@H](C)NC(=O)c1ccc(NC(=O)c2[nH]c(C)c(Cl)c2Cl)c(OCCN)c1 | 104% | 66.7% | 113% | 103% | 115% | 96.3% | 102% | 101% | 104% | 119%
C=C1C(=O)O[C@H]2[C@H]1CC/C(CNC(=O)/C=C/c1cc(OC)c(OC)c(OC)c1)=C\CC[C@@]1(C)O[C@@H]21 | 7.86% (active) | -9.87% (active) | -36.6% (active) | 5.65% (active) | -88% (active) | 28.1% | 50.4% | -36% (active) | -26.1% (active) | -32.3% (active)
Cn1cc(-c2csc(-c3cn(C)c4ccc(F)cc34)n2)c2cnccc21 | -6.44% (active) | -60.3% (active) | -92.5% (active) | -33.1% (active) | -85.5% (active) | -60.3% (active) | -81.1% (active) | -92.5% (active) | -73.1% (active) | -80% (active)
